Bioassay records as filed in PubChem BioAssay.
Shown is part of a subset that was picked to be rich in hits.
IDE exosite inh – displaces the probe from the exo-site of human IDE. P14735. purified IDE, FL-6b probe fluorescence polarization; stronger effect = lower value. z-score at 20 µM. 6.3% of 17,000 active. AID 1259349;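 active = z-score of -3 or lower, meaning strong loss of probe binding signal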;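 also: His-tagged human IDE residues 42-1019 made in E. coli with 30 nM FL-6b probe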
Large screens that a line does not name were inactive; ! = a repeat was not active.

N#C[C@@H]1[C@H](c2ccc(C3=CCCC3)cc2)[C@H](CO)N1C(=O)C1CCOCC1	none
O=C(NC1CCCCC1)N1CC(=O)N2[C@H](CO)[C@@H](c3ccc(-c4cccc(F)c4)cc3)[C@H]2C1	none
COc1cccc(S(=O)(=O)N2[C@@H]3CNC[C@H]2C3c2ccc(-c3ccccc3C)cc2)c1 (stereo not given in full)	IDE exosite inh -5.3
CN(C)CC#Cc1ccc([C@@H]2[C@@H](CO)N3CCCCN(S(=O)(=O)c4ccccc4F)C[C@@H]23)cc1	none
CN(C)CC(=O)N1CC2(C1)[C@@H](c1ccccc1)[C@H](CO)N2C(=O)C1CC1	none
COc1cccc(-c2ccc([C@H]3[C@@H](CO)N4C(=O)CN(C(=O)c5ccncc5)C[C@H]34)cc2)c1	IDE exosite inh -8
Cn1cnc(S(=O)(=O)N2CCCCN3[C@H](CO)[C@H](c4ccc(-c5ccccc5F)cc4)[C@H]3C2)c1	IDE exosite inh -4.56
CN1C(=O)c2cc(NS(=O)(=O)c3cccc(F)c3)ccc2OC[C@@H]2O[C@H](CC(=O)N3CCc4ccccc4C3)CC[C@@H]21	none
O=C(C1CCOCC1)N1C[C@@H]2N[C@H](C1)C2c1ccc(-c2ccncc2)cc1 (stereo not given in full)	none
N#C[C@H]1[C@H](c2ccc(C#Cc3ccccc3F)cc2)[C@@H](CO)N1C(=O)C1CCC1	none
CN(C)C(=O)c1ccc(-c2ccc([C@H]3[C@H](CO)N4C(=O)CN(C(=O)CC5CC5)C[C@@H]34)cc2)cc1	none
CCCC#Cc1ccc([C@H]2[C@@H](CO)N3C(=O)CN(C(=O)c4ccccc4)C[C@H]23)cc1	none
CCC(=O)N1[C@H](CO)[C@@H](c2ccccc2)[C@@H]1CN(CC)C(=O)c1cccc(F)c1	none
CCCC#Cc1ccc([C@H]2[C@H](C#N)N(S(C)(=O)=O)[C@H]2CO)cc1	none
Cc1cccc(S(=O)(=O)N2C[C@@H]3[C@H](c4ccccc42)[C@H](CO)N3Cc2ccc3c(c2)OCO3)c1	none
COc1cccc(-c2ccc([C@@H]3[C@H](CO)N4C(=O)CN(C(=O)c5ccncc5)C[C@@H]34)cc2)c1	none
COc1ccccc1-c1ccc([C@@H]2[C@@H](CO)N3CCCCN(Cc4ccncc4)C[C@@H]23)cc1	IDE exosite inh -6.8
CCS(=O)(=O)Nc1ccc2c(c1)C(=O)N(C)[C@H]1CC[C@@H](CC(=O)N[C@H]3CCN(Cc4ccccc4)C3)O[C@H]1CO2	none
Cc1cccc(-c2ccc([C@H]3[C@H](CO)N4C(=O)CN(C(=O)NC5CCCCC5)C[C@@H]34)cc2)c1	IDE exosite inh -16
O=C(c1cccnc1)N1CC(=O)N2[C@@H](CO)[C@H](c3ccc(-c4ccccc4F)cc3)[C@@H]2C1	none
O=C(Cc1ccccn1)N1CC(=O)N2[C@H](CO)[C@@H](c3ccc(C#CC4CC4)cc3)[C@H]2C1	none
COc1cccc(S(=O)(=O)N2C[C@@H]3N[C@H](C2)C3c2ccc(-c3ccccc3OC)cc2)c1 (stereo not given in full)	none
CN(C)C(=O)c1ccc(-c2ccc(C3[C@@H]4CN(C(=O)c5cnccn5)C[C@H]3N4)cc2)cc1 (stereo not given in full)	none
C/C=C/c1ccc([C@H]2[C@H](CO)N[C@H]2CN(C(=O)C2CCC2)C(C)C)cc1	none
N#C[C@H]1N[C@H](CO)[C@H]1c1ccc(C#Cc2ccccc2F)cc1	none
CN(C)C(=O)c1ccc(-c2ccc([C@@H]3[C@H]4CN(C(=O)C5CCCC5)CC(=O)N4[C@H]3CO)cc2)cc1	none
O=C(c1ccc(F)cc1)N1CCCCN2[C@@H](CO)[C@@H](c3ccc(C#CC4(O)CCCC4)cc3)[C@@H]2C1	none
COc1ccc(S(=O)(=O)N2[C@@H]3CNC[C@H]2C3c2ccc(-c3cccc(OC)c3)cc2)cc1 (stereo not given in full)	none
O=C(c1ccc2c(c1)OCO2)N1CC(=O)N2[C@@H](CO)[C@@H](c3ccc(C#Cc4ccccc4)cc3)[C@@H]2C1	IDE exosite inh -5.2
CCS(=O)(=O)N1CCCCN2[C@H](C1)[C@@H](c1ccc(-c3ccc(C(=O)N(C)C)cc3)cc1)[C@@H]2CO	none
COc1cccc(NC(=O)N2CC(=O)N3[C@H](C2)[C@@H](c2ccc(C4=CCCC4)cc2)[C@@H]3CO)c1	none
CCS(=O)(=O)N1CCCCN2[C@H](C1)[C@H](c1ccc(C#Cc3ccccn3)cc1)[C@@H]2CO	none
COCC(=O)N1CC2(CN(Cc3ccccc3)C2)c2c(n(C)c3cc(OC)ccc23)[C@@H]1CO	none
Cc1ccccc1-c1ccc(C2[C@@H]3CN(C(=O)c4cnccn4)C[C@H]2N3)cc1 (stereo not given in full)	IDE exosite inh -20!
O=C(c1cnccn1)N1CC(=O)N2[C@@H](CO)[C@H](c3ccc(-c4ccc(F)cc4)cc3)[C@@H]2C1	none
Cc1ccc(-c2ccc([C@H]3[C@H]4CN(C(=O)Cc5ccccn5)CC(=O)N4[C@H]3CO)cc2)cc1	none
COc1cccc(NC(=O)N2[C@@H]3CNC[C@H]2C3c2ccc(-c3cccc(OC)c3)cc2)c1 (stereo not given in full)	IDE exosite inh -7.29!
O=C(c1ccccn1)N1CC(=O)N2[C@H](C1)[C@@H](c1ccc(C#Cc3ccccc3)cc1)[C@@H]2CO	none
C[C@@H]1CN([C@@H](C)CO)C(=O)c2c(c3ccccc3n2C)-c2ccccc2CO[C@H]1CN(C)Cc1cccc(C(=O)Nc2ccccc2N)c1	none
COc1ccc(S(=O)(=O)Nc2ccc3c(c2)C(=O)N([C@H](C)CO)C[C@@H](C)[C@@H](CN(C)Cc2ccc(C(F)(F)F)cc2)OCCCC[C@H](C)O3)cc1	none
